RGS16-Gao = RGS16-Galphao interaction regulator (human). bead-based flow cytometry RGS16-Galphao binding, fluorescence; actives lie on both sides. O15492+P09471. binding response (% of control), % at 10 µM. AID 1441. actives 0.38% (n = 220,000);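 further: Galphao activated by GDP with aluminum fluoride before binding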
RGS8-Gao = modulates binding of RGS8 to human Galphao. response (percent of control binding), % at 10 µM. actives 0.34% (n = 220,000). P09471. multiplexed bead flow cytometry; actives lie on both sides. AID 1423; in the data active means response below about 60% or above about 140%; inactive means in between;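 further: Galphao activated as the GDP aluminium fluoride complex binding bead-coupled RGS8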
GSH fluor = compound fluoresces at 488/530 nm on GSH beads | AID 1776 | fluorescence (KMESF) at 10 µM | actives 0.25% (n = 190,000) | GSH beads flow cytometry, compound fluorescence 488/530 nm; active compounds read high; in the data active means fluorescence above about 89;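 further: glutathione beads carrying GST-tagged Bcl family fusion proteins plus one bare bead set; values are compound well signal with DMSO vehicle wells as background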
RGS7-Gao reg = human RGS7-Galphao interaction regulation; P09471; Multiplexed bead flow cytometry, RGS7-Galphao binding; actives lie on both sides; actives 0.35% (n = 220,000); binding response (% of control), % at 10 µM; in the data active means binding response below about 49% or above about 150%; inconclusive means no clear call, values can overlap the other calls; inactive means in between;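 further: fluorescent Galphao held in activated GDP-AlF4 state binding bead-coupled RGS7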
RGS4-Gao reg = modulates binding of RGS4 to human Galphao; AID 1415; binding response (% of control), % at 10 µM; actives 0.33% (n = 220,000); Multiplexed bead flow cytometry; actives lie on both sides; P09471; in the data active means binding response below about 49% or above about 150%; inactive means in between;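 further: fluorescent Galphao activated with aluminum fluoride binding bead-coupled RGS4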
Avidin bead fluor = avidin bead compound fluorescence profile; Avidin beads, compound fluorescence 488/530 nm, flow cytometry; active compounds read high; fluorescence (KMESF) at 10 µM; actives 0.38% (n = 220,000); AID 1775; in the data active means fluorescence above about 47
RGS-Gao = regulators of human RGS4-Galphao interaction | shares compounds with RGS16-Gao | multiplexed bead flow cytometry, RGS–Galpha-o binding | RGS4–Galpha-o binding response, % at 10 µM | actives 99% (n = 1,600);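 further: fluorescently labeled Galpha-o bound to GDP with aluminium fluoride binding biotinylated RGS beads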
Biotin-avidin = interferes with biotinylated probe binding to avidin beads. shares compounds with RGS16-Gao. streptavidin beads, fluorescein-biotin binding, flow cytometry. inhibition, % at 10 µM. 1,700 tested, under 10 active. AID 1783;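 active means inhibition above 50%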;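 further: median green fluorescence of gated singlet beads compared with DMSO control wells; 0% = DMSO wells and 100% = complete loss of bead fluorescence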
RGS8-Gao single = confirmation of regulators of human RGS8-Galphao interaction; shares compounds with RGS16-Gao; actives 3% (n = 1,700); binding response (% of control), % at 10 µM; bead-based flow cytometry RGS8-Galphao binding, fluorescence; actives lie on both sides; in the data active means binding response below about 72% or above about 130%; inactive means in between;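 further: Galphao activated as GDP AlF4 complex before binding bead RGS8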
RGS7-Gao single = confirmation of regulators of human RGS7-Galphao interaction; actives 7.8% (n = 1,700); response (percent of control binding), % at 10 µM; bead-based flow cytometry RGS7-Galphao binding; actives lie on both sides; AID 1837; shares compounds with RGS16-Gao; in the data active means response below about 75% or above about 130%; inactive means in between;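 further: fluorescent Galphao activated with GDP and aluminum fluoride binding bead-coupled RGS7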
RGS16-Gao conf = confirmation of regulators of human RGS16-Galphao interaction; shares compounds with RGS16-Gao; bead-based flow cytometry, RGS16-Galphao binding; actives lie on both sides; response (% of control binding), % at 10 µM; actives 4% (n = 1,700); in the data active means response below about 74% or above about 130%; inactive means in between;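 further: Galphao activated as the GDP aluminium fluoride complex binding bead-coupled RGS16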
RGS4-Gao confirm = confirmation of regulators of human RGS4-Galphao interaction; shares compounds with RGS16-Gao; RGS4-Galphao binding, multiplexed bead flow cytometry; actives lie on both sides; binding response (% of control), % at 10 µM; actives 4% (n = 1,700); AID 1840; in the data active means binding response below about 74% or above about 130%; inactive means in between
RGS19-Gao conf = RGS19-Galphao interaction regulation, single point confirmation; bead-based flow cytometry RGS19-Galphao binding; actives lie on both sides; shares compounds with RGS16-Gao; response (percent of control binding), % at 10 µM; actives 5% (n = 1,700); in the data active means response below about 50% or above about 160%; inactive means in between;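 further: 100% = no compound control and 0% = blank background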
Target sequence (P09471 whole entry, looked up): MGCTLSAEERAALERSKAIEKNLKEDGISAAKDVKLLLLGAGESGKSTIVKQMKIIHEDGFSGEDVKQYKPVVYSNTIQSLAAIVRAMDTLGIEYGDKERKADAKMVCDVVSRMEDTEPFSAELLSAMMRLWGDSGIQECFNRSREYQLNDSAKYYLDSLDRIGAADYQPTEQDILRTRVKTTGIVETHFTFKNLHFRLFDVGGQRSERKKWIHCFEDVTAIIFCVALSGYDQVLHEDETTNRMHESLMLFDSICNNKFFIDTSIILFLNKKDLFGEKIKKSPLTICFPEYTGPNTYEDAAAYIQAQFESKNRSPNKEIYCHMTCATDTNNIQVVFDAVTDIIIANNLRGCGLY
Target sequence (P49795 whole entry, looked up): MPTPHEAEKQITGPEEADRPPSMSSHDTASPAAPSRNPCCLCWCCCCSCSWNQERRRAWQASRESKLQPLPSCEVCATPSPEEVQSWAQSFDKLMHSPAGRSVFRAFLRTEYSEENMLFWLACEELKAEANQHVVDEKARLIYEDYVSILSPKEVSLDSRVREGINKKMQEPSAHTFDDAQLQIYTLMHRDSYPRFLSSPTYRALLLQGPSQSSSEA
Numbers without * were called inactive; ? = inconclusive; . = not tested or not shown; [ ] = another dose, or the depositor's remark. Rows were chosen to be rich in hits. Some 1.2% of all compounds tested hit in one or more screens of this group. Unless noted, how the calls were made is not given here.

SMILES	RGS16-Gao	RGS8-Gao	GSH fluor	RGS7-Gao reg	RGS4-Gao reg	Avidin bead fluor	Biotin-avidin	RGS8-Gao single	RGS7-Gao single	RGS16-Gao conf	RGS4-Gao confirm	RGS19-Gao conf	others
COc1cc2[nH]c(=O)n(Cc3ccc(C(=O)NC4CCCC4)cc3)c(=O)c2cc1OC	105.8	107.1	10	103.6	111.2	24	.	.	.	.	.	.
CCOc1ccc(C(=O)/C=C/c2ccc(SC)cc2)cc1	104.3	99.7	22	100.3	100.2	33	.	.	.	.	.	.
CC1CCCC(C)N1C(=O)CN1C(=O)C(C)(C)Oc2ccc(C(=O)NC3CCCC3)cc21 (configuration not stated)	.	.	41	.	.	.	-0.5	99.7	101.9	100.5	100.9	97.8
CCCOc1ccc(CCCN=C(N)N)cc1Cl	97.1	98.8	.	?	99.3	8	.	.	.	.	.	.
COc1ccc(Cn2c(C)nnc2-c2cnn(C)c2N)cc1OC	96.7	99.6	13	100.8	98.9	9	.	.	.	.	.	.
Cn1nc(C(F)(F)F)c(-c2ccc(F)cc2)c1NC(=O)c1ccco1	176.2*[activator]	116.0	.	?	187.9*[activator]	61*	-0.2	97.0	74.0*	84.5	82.8	68.0
CCOCCN(C(=O)c1ccccc1Cl)c1cccc(C)c1C	153.4	102.3	.	?	165.3*[activator]	85*	0.1	100.2	99.3	99.1	98.4	88.0
O=C(Nc1ccccc1)N1CCCC(CNS(=O)(=O)Cc2ccccc2)C1 (configuration not stated)	103.9	105.0	25	107.0	95.9	9	.	.	.	.	.	.
Cc1onc(-c2ccccc2Cl)c1C(=O)N1CCCc2ccccc21	100.0	100.8	30	98.8	100.2	10	.	.	.	.	.	.
CC1(C)CC(NC(=O)c2c(N)no[n+]2[O-])CC(C)(C)N1	98.8	98.7	11	96.6	97.6	9	.	.	.	.	.	.
CSc1nc(N)nc(C2CC2)n1	96.8	65.8	.	?	95.9	5	-1.8	98.7	93.6	96.0	99.7	105.9
COc1ccc(NC(=S)N2CCNC(=O)C2CC(=O)Nc2cccc(Cl)c2C)cc1 (configuration not stated)	9.7*	78.8	9	94.3	94.8	8	-0.5	95.2	94.5	93.7	95.8	92.0	RGS-Gao=94.8*
CCc1nccn1S(=O)(=O)c1cc(OC)c(Cl)cc1OC	77.4	12.5*	12	-75.7*	-221.8*	-4	-0.7	101.3	74.8*	88.7	83.9	57.5
Cn1cccc1C1Nc2ccccc2NC2=C1C(=O)CC(C)(C)C2 (configuration not stated)	49.8	58.0*	7	57.8	59.5	0	0.9	101.7	98.8	103.3	103.0	100.9	RGS-Gao=59.5*
O=C1NC[C@@H](Cc2cccc3ccccc23)N(CC2CCCCC2)C1=O	90.9	93.3	.	?	91.8	11	.	.	.	.	.	.
Cc1cc(C(=O)NC(Cc2ccccc2)C(=O)O)c(C)o1 (configuration not stated)	93.4	93.9	.	?	91.4	6	.	.	.	.	.	.
O=C(Nc1nnc(-c2ccccc2Cl)o1)c1ccco1	.	.	31	.	.	.	2.0	98.8	103.4	100.5	103.3	93.3
